The values that follow come from PubChem BioAssay (NCI).

Holding throughout (assay): NCI-60 one-dose screen, 48 h (100 = growth as untreated, 0 = no growth, -100 = all killed)
The test system of one assay is DU-145 prostate. To be noted: 10 µM unless noted.
For another assay, the system named is K-562 leukemia. To be noted: 10 µM unless noted.
The subject of another assay is MALME-3M melanoma. The settings on record: 10 µM unless noted.
Another assay concerns MDA-MB-231 breast. The settings on record: 10 µM unless noted.
In the next assay the test system is RXF 393 renal. The settings on record: 10 µM unless noted.
Another assay has as its system SF-268 CNS. To be noted: 10 µM unless noted.
The subject of the next assay is SF-295 CNS. To be noted: 10 µM unless noted.
A further assay relates to SF-539 CNS. The settings on record: 10 µM unless noted.
For the next assay, the system named is M14 melanoma. The settings on record: 10 µM unless noted.
In another assay the test system is UACC-257 melanoma. To be noted: 10 µM.

This is part of a sample that, as a whole, favours compounds with a hit. Of some 83,000 tested, about 20% had one in any assay.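 Activity criterion: percent growth below 10, measured after cells in 96-well plates were exposed to a single compound concentration for 48 hours.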 Unmarked numbers belong to inactive results. The source made the active and inactive calls.

On to `CC(=O)Oc1cccc(OC(C)=O)c1OC(C)=O`, for which the growth in the assay with DU-145 prostate was 108%; in the assay with K-562 leukemia, 100%; in the assay on MALME-3M melanoma it was 97.6%; in the assay on MDA-MB-231 breast, 98.9%; in the assay with RXF 393 renal, 99.5%; in the assay on SF-268 CNS, 105%. The growth is 99.2% in the assay on SF-295 CNS, 99.5% in the assay with SF-539 CNS and 95.3% in the assay with M14 melanoma.
As for `CCN1C(=O)N[C@H]2[C@@H]3NC(=O)c4ccc(Cl)n4[C@@H]3C[C@]21O`, the growth in the assay with DU-145 prostate is 5.1% (active); with K-562 leukemia it was 3.13% (active); in the assay on MALME-3M melanoma it was -1.41% (active); in the assay on MDA-MB-231 breast it was -3.51% (active); in the assay on RXF 393 renal it was 10.2%; in the assay with SF-268 CNS it was 5.4% (active). In addition, the growth is 0.996% (active) with SF-295 CNS, -33.5% (active) with SF-539 CNS and -21.3% (active) with M14 melanoma.
With `CCCCCCCCCCC/C=C\C[C@H](O)C/C=C1/C(=O)C=C[C@@H]1C/C=C\CCCC(=O)OC`, the growth in the assay on DU-145 prostate is 13.3%; in the assay on K-562 leukemia, 2.5% (active); in the assay with MALME-3M melanoma it was -2.61% (active); in the assay on MDA-MB-231 breast it was -18.2% (active); in the assay with RXF 393 renal, -72.8% (active); in the assay on SF-268 CNS, 7.18% (active). Further, the growth was -16% (active) in the assay on SF-295 CNS, -46.2% (active) in the assay with SF-539 CNS and -31.9% (active) with M14 melanoma.
For the molecule `CC(Cc1nnc(SCC(=O)Nc2ccc(I)cc2)n1N)c1ccccc1` (stereo not drawn), the growth is 94.5% in the assay on DU-145 prostate; 87.1% with K-562 leukemia; 108% in the assay with MALME-3M melanoma; 81.8% in the assay with MDA-MB-231 breast; 53.7% with RXF 393 renal; 102% with SF-268 CNS. For the same molecule, the growth with SF-295 CNS was 127%; in the assay with SF-539 CNS, 94.3%; in the assay with M14 melanoma, 95.3%.
With `CC(=O)N1Cc2ccccc2C(C)Cc2cc(Cl)ccc21` (stereo not drawn), the growth with DU-145 prostate was 114%; with K-562 leukemia it was 102%; in the assay with MALME-3M melanoma, 103%; in the assay on MDA-MB-231 breast, 102%; with RXF 393 renal, 124%; in the assay with SF-268 CNS, 104%. For the same molecule, the values for the growth in the assay with SF-295 CNS, in the assay on SF-539 CNS and in the assay on M14 melanoma were 110%, 107% and 103%, respectively.
With `O=C(/C=C/CN1CCOCC1)Nc1cc2c(Nc3cccc(Cl)c3F)ncnc2cc1OCCOC(F)F`, the growth in the assay on DU-145 prostate is 49.5%; in the assay on K-562 leukemia it was 76%; with MALME-3M melanoma it was 64.4%; in the assay with MDA-MB-231 breast, 68.6%; in the assay on RXF 393 renal, 68.4%; in the assay on SF-268 CNS it was 65.2%. Moreover, the growth in the assay with SF-295 CNS is 81.2%; in the assay with SF-539 CNS, 81.4%; with M14 melanoma, 94.3%.
As to `O=[N+]([O-])c1ccc(S(=O)(=O)N2CCN(c3ccnc4cc(Cl)ccc34)CC2)c([N+](=O)[O-])c1`, the growth with DU-145 prostate was 92.3%; in the assay on K-562 leukemia, 18%; in the assay with MALME-3M melanoma, 76.2%; in the assay with MDA-MB-231 breast it was 85.3%; with RXF 393 renal, 74%; in the assay with SF-268 CNS, 86%. For the same molecule, the growth with SF-295 CNS is 100%; in the assay with SF-539 CNS it was 93.5%; in the assay on M14 melanoma, 92.2%.
Take `COc1ccc(/C(=N/O)c2cc(OC)c(OC)c(OC)c2)c(OC)c1N`: the growth with DU-145 prostate was 39%; in the assay with K-562 leukemia, 14.7%; in the assay on MALME-3M melanoma, 53.1%; with MDA-MB-231 breast, 55.3%; in the assay with RXF 393 renal, 23.2%; with SF-268 CNS, 49.1%. Besides, the growth in the assay with SF-295 CNS was 6.4% (active); in the assay with SF-539 CNS it was 3.96% (active); with M14 melanoma, 21%.
In the case of `O=P([O-])(O)OP(=O)([O-])O.[NH-][C@H]1CCCC[C@@H]1[NH-].[OH-].[OH-].[Pt+4]`, the growth with DU-145 prostate is 109%; in the assay on K-562 leukemia, 110%; with MALME-3M melanoma, 111%; in the assay on MDA-MB-231 breast it was 107%; in the assay with RXF 393 renal, 115%; in the assay with SF-268 CNS, 101%. In addition, the results for the growth in the assay with SF-295 CNS, in the assay on SF-539 CNS and with M14 melanoma were 87.1%, 105% and 120%, respectively.
Take `O=c1oc2cc(OS(=O)(=O)c3ccc(F)cc3)ccc2c2c1CCCCC2`: the growth was 78.7% in the assay on DU-145 prostate; 31.6% in the assay with K-562 leukemia; 83.5% in the assay with MALME-3M melanoma; 90.5% in the assay on MDA-MB-231 breast; 86.8% in the assay on SF-268 CNS; 63.4% in the assay on SF-295 CNS. The growth is 78.6% with SF-539 CNS, 62.1% in the assay with UACC-257 melanoma and 69.4% with M14 melanoma.
Turning to `Nc1c(C(=O)Nc2cccc([N+](=O)[O-])c2)sc2nc3c(cc12)C(O)CCC3` (stereo not drawn), the growth is 71.4% with DU-145 prostate; 17.6% in the assay with K-562 leukemia; 65.8% in the assay with MALME-3M melanoma; 65.5% in the assay on MDA-MB-231 breast; 60.5% with SF-268 CNS; 57.4% in the assay with SF-295 CNS. The figures for the growth in the assay on SF-539 CNS, with UACC-257 melanoma and in the assay with M14 melanoma were 37%, 66.8% and 35.3%, respectively.
Regarding `CC(=O)Nc1nc(C(=O)N2N=C(C)/C(=C/c3ccc(Cl)cc3)C2=O)cs1`, the growth was 103% in the assay on DU-145 prostate; 106% with K-562 leukemia; 93.1% in the assay on MALME-3M melanoma; 110% in the assay with MDA-MB-231 breast; 96.2% with SF-268 CNS; 98.2% in the assay with SF-295 CNS. Besides, the results for the growth in the assay on SF-539 CNS, in the assay with UACC-257 melanoma and in the assay on M14 melanoma were 107%, 94% and 96.7%, respectively.
In the case of `O=C(c1ccccc1)C(Cl)C(Cl)c1ccccc1` (stereo not drawn), the growth was 45.7% with DU-145 prostate; -1.74% (active) in the assay on K-562 leukemia; 4.33% (active) in the assay with MALME-3M melanoma; 25.8% with MDA-MB-231 breast; 17.2% in the assay with RXF 393 renal; 82.5% in the assay with SF-268 CNS. Besides, the growth was 104% in the assay on SF-295 CNS, 31% with SF-539 CNS and 46.8% in the assay on M14 melanoma.
Consider `CC(C)(C)c1cc(-c2nc3ccc(N4CCN(CCO)CC4)cc3[nH]2)cc(C(C)(C)C)c1O`, for which the growth was 70.5% with DU-145 prostate; -24.2% (active) in the assay with K-562 leukemia; -26.4% (active) with MALME-3M melanoma; 39.2% in the assay with MDA-MB-231 breast; 68.3% with SF-268 CNS; 98.2% in the assay with SF-295 CNS. The growth with SF-539 CNS is 55.3%.
As to `O=C(c1c[nH]c2ccccc12)C(Sc1nc2ccccc2c(=O)[nH]1)c1ccccc1` (stereo not drawn), the growth was 94.3% in the assay on DU-145 prostate; 101% in the assay on K-562 leukemia; 88.7% in the assay with MALME-3M melanoma; 91.6% with MDA-MB-231 breast; 26.1% in the assay with RXF 393 renal; 105% in the assay with SF-268 CNS. Besides, the growth is 93.1% in the assay with SF-295 CNS, 89.2% in the assay with SF-539 CNS and 104% in the assay on M14 melanoma.
